Laboratory results from ChEMBL document CHEMBL1961873, “Compounds: GSK PKIS; Assays: Nanosyn kinase panel” (2012).

Key:
[1] = target: Serine/threonine-protein kinase MRCK alpha (Homo sapiens) (UniProt Q5VT25); conditions: at 0.1 µM
[2] = target: Serine/threonine-protein kinase MRCK alpha (Homo sapiens) (UniProt Q5VT25); conditions: at 1 µM
[3] = target: Serine/threonine-protein kinase MRCK beta (Homo sapiens) (UniProt Q9Y5S2); conditions: at 0.1 µM
[4] = target: Serine/threonine-protein kinase MRCK beta (Homo sapiens) (UniProt Q9Y5S2); conditions: at 1 µM
[5] = target: Ribosomal protein S6 kinase alpha-5 (Homo sapiens) (UniProt O75582); conditions: at 0.1 µM
Ribosomal protein S6 kinase alpha-5 (Homo sapiens), sequence (O75582 whole entry, looked up): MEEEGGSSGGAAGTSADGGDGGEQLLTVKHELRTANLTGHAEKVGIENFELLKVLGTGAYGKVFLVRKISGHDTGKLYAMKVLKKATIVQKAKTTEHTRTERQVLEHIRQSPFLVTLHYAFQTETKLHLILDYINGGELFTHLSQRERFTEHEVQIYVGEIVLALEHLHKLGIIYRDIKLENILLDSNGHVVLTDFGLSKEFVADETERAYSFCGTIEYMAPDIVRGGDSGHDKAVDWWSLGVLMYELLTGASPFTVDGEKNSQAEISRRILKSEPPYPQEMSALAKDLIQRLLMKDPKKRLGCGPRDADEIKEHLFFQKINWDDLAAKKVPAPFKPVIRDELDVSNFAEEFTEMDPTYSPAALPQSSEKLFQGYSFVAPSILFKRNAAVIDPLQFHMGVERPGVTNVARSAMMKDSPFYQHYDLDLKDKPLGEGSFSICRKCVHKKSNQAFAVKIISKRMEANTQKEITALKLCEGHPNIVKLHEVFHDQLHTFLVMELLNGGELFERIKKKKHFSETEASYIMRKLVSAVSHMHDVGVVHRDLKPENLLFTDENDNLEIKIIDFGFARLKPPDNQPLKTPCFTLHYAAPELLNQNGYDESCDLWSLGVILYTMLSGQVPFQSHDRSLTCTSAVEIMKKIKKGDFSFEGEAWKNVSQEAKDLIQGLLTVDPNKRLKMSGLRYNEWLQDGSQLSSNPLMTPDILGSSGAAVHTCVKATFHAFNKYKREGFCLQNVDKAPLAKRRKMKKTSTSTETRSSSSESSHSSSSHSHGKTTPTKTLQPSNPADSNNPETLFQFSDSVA

[6] = target: Ribosomal protein S6 kinase alpha-5 (Homo sapiens) (UniProt O75582); conditions: at 1 µM
[7] = target: Ribosomal protein S6 kinase alpha-4 (Homo sapiens) (UniProt O75676); conditions: at 0.1 µM
[8] = target: Ribosomal protein S6 kinase alpha-4 (Homo sapiens) (UniProt O75676); conditions: at 1 µM
[9] = target: Ribosomal protein S6 kinase beta-1 (Homo sapiens) (UniProt P23443); conditions: at 0.1 µM
Ribosomal protein S6 kinase beta-1 (Homo sapiens), sequence (P23443 whole entry, looked up): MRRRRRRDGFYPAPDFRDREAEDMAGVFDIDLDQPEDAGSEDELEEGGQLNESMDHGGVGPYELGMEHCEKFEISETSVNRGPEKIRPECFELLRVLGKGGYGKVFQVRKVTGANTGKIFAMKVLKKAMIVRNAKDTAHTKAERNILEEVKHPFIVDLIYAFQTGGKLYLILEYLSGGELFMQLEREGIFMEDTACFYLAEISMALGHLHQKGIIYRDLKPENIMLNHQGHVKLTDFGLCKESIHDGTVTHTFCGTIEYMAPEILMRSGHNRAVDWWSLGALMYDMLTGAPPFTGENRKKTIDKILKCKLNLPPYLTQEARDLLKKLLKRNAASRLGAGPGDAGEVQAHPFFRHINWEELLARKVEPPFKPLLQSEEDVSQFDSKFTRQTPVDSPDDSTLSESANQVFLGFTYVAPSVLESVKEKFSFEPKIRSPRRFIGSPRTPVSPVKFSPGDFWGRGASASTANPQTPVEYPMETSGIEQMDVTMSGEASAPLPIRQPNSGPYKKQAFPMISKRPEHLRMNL

[10] = target: Ribosomal protein S6 kinase beta-1 (Homo sapiens) (UniProt P23443); conditions: at 1 µM
[11] = target: T1, 3-phosphoinositide-dependent protein kinase 1 (Homo sapiens) (UniProt O15530); conditions: at 0.1 µM;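 further: values are mean inhibition of PDK1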
T1 sequence (whole entry): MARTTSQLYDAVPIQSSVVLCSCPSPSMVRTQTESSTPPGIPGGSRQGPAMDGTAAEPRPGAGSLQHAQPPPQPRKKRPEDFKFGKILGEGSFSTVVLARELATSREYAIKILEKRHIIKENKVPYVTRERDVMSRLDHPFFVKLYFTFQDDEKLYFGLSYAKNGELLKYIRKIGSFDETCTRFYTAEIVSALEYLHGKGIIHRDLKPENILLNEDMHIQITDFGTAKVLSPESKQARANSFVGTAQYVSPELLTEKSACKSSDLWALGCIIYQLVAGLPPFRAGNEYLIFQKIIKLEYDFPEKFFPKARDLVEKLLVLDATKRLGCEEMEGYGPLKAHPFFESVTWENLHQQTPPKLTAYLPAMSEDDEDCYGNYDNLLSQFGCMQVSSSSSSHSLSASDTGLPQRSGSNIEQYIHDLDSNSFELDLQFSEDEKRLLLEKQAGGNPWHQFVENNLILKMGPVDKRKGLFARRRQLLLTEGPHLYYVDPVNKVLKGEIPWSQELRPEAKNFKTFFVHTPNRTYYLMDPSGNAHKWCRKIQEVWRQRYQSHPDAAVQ

[12] = target: cAMP-dependent protein kinase catalytic subunit alpha (Homo sapiens) (UniProt P17612); conditions: at 0.1 µM
[13] = target: cAMP-dependent protein kinase catalytic subunit alpha (Homo sapiens) (UniProt P17612); conditions: at 1 µM
[14] = target: Protein kinase C alpha type (Homo sapiens) (UniProt P17252); conditions: at 0.1 µM
[15] = target: Protein kinase C alpha type (Homo sapiens) (UniProt P17252); conditions: at 1 µM
[16] = target: Protein kinase C beta type (Homo sapiens) (UniProt P05771); conditions: at 0.1 µM
[17] = target: Protein kinase C beta type (Homo sapiens) (UniProt P05771); conditions: at 1 µM
[18] = target: Protein kinase C eta type (Homo sapiens) (UniProt P24723); conditions: at 0.1 µM
Protein kinase C eta type (Homo sapiens), sequence (P24723 whole entry): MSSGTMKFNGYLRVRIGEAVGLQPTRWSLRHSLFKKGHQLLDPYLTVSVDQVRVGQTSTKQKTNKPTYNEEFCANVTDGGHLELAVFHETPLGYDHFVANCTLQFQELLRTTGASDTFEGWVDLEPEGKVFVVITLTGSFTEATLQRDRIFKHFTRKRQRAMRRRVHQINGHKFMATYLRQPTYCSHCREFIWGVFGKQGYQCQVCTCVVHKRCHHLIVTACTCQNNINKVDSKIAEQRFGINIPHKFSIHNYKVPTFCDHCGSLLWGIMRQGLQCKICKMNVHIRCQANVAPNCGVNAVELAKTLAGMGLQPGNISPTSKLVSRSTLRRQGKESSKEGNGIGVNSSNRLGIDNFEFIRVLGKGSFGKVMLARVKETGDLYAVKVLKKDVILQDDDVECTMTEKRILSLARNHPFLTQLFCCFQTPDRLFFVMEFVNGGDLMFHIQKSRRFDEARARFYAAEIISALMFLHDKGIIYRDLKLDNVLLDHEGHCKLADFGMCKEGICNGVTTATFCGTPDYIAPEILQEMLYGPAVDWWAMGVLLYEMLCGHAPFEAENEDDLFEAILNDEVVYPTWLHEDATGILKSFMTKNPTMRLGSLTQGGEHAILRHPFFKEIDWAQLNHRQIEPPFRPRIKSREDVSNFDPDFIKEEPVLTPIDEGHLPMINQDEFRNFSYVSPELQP

[19] = target: Protein kinase C eta type (Homo sapiens) (UniProt P24723); conditions: at 1 µM
[20] = target: Protein kinase C gamma type (Homo sapiens) (UniProt P05129); conditions: at 0.1 µM;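 further: values are mean percent inhibition of PKC gamma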

Serine/threonine-protein kinase MRCK beta (Homo sapiens), sequence (Q9Y5S2 whole entry): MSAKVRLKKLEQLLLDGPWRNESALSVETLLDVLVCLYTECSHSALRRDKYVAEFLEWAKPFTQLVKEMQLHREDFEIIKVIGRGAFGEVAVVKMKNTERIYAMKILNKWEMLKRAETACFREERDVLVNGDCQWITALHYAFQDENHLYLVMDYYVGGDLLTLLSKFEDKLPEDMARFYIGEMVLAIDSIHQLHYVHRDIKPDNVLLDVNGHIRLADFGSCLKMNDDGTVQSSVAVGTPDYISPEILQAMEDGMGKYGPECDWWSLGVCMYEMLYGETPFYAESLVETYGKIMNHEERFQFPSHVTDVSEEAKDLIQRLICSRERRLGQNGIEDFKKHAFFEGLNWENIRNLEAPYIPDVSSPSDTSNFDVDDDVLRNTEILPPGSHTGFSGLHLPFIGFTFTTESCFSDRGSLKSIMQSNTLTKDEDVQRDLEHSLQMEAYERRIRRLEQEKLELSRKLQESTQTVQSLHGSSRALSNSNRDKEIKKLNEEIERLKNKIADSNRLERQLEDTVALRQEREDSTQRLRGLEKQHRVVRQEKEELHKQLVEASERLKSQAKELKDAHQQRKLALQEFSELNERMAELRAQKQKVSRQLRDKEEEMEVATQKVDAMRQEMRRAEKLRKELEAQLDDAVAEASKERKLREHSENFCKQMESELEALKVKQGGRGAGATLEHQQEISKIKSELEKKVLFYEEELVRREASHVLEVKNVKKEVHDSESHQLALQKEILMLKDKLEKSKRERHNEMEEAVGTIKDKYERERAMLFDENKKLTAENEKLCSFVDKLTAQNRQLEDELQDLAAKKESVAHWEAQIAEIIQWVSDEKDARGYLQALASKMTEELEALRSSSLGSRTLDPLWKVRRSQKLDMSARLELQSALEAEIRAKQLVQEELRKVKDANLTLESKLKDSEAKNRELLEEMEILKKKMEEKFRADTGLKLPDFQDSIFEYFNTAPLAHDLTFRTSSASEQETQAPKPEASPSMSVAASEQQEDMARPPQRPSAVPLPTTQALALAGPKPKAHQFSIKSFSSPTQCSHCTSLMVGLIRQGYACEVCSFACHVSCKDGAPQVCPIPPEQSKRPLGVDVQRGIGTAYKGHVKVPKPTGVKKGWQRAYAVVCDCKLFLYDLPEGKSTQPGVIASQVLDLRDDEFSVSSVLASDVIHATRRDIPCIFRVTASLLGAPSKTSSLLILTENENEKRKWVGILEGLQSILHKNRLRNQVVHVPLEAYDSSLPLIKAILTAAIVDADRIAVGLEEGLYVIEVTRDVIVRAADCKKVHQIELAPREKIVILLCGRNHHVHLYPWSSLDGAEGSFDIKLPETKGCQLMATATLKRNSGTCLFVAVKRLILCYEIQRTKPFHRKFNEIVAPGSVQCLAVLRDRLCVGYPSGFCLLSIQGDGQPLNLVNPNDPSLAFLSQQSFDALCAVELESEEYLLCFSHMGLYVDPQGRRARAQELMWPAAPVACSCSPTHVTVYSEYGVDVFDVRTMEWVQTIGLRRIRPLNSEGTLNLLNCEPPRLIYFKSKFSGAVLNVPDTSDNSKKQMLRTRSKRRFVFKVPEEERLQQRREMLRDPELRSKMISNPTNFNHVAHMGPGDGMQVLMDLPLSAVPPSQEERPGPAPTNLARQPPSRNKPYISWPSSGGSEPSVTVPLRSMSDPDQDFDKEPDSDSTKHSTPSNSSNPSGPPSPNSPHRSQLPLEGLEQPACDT

Row | Structure (SMILES) | inhibition [1] [%] | inhibition [2] [%] | inhibition [3] [%] | inhibition [4] [%] | inhibition [5] [%] | inhibition [6] [%] | inhibition [7] [%] | inhibition [8] [%] | inhibition [9] [%] | inhibition [10] [%] | inhibition [11] [%] | inhibition [12] [%] | inhibition [13] [%] | inhibition [14] [%] | inhibition [15] [%] | inhibition [16] [%] | inhibition [17] [%] | inhibition [18] [%] | inhibition [19] [%] | inhibition [20] [%]
1 | Cc1ccc2c(-c3ccnc(Nc4cccc(C(F)(F)F)c4)n3)c(-c3ccccc3)nn2n1 | 1.06 | 5.98 | 0.83 | 1.46 | -3.38 | -4.64 | 2.52 | 3.99 | 2.1 | 2.71 | 0.65 | 2.43 | 4.26 | 1.57 | 10.6 | 0.54 | 3.6 | 5.12 | 4.11 | -1.08
2 | N#Cc1cccc(Nc2nccc(-c3cnn4ncccc34)n2)c1 | 0 | 2.93 | -1.54 | 1.01 | 3.66 | 8.54 | 2.1 | 8.46 | 0.58 | 3.59 | 2.83 | 2.6 | 12.8 | 26.2 | 72.8 | 2.69 | 20 | 7.07 | 31.9 | 6.2
3 | CN(C)C(=O)O[C@@H]1CN[C@@H](C#Cc2cc3ncnc(Nc4ccc(OCc5cccc(F)c5)c(Cl)c4)c3s2)C1 | 0.14 | 1.14 | -0.75 | 0.85 | 0.39 | 2.9 | -1.34 | 2.41 | 0.37 | 1.14 | 0.77 | 0.67 | 1.2 | 0.33 | 1.13 | -1.27 | 2.12 | 4.86 | 1.38 | -1.57
4 | COc1ccc2ncnc(Nc3ccc(OCc4ccccc4)cc3)c2c1 | 0.54 | 2.68 | 0.54 | 0.8 | 1.25 | 0.63 | -3.48 | 1.47 | 1.08 | 0.96 | 1.04 | 2.11 | 1.43 | -0.06 | 1.22 | 0.57 | 2.16 | -0.44 | -0.65 | 0.01
5 | COc1cccc(-n2ncc3c(N/N=C/c4ccc(C)cc4)ncnc32)c1 | 4.17 | 5.98 | 1.06 | 1.73 | -3.87 | -2.7 | 3.45 | 5.55 | 2.62 | 3.95 | 0.64 | 3.22 | 2.93 | 0.52 | 1.66 | 0.67 | 1.01 | 5.56 | 4.73 | 2.06
6 | Nc1nccc(-c2c(-c3ccc(F)cc3)ncn2CCCN2CCOCC2)n1 | 0.42 | 1.54 | 0.49 | 1.1 | 6.47 | 6.81 | 4.22 | 3.46 | 1.35 | 1.45 | 0.38 | 3.31 | 9.33 | 0.84 | 4.5 | 1.5 | 7.05 | 4.26 | 7.49 | 3.25
7 | CN1CCN(C(=O)c2ccc(NC(=O)Nc3ccc(N(C)c4ccnc(Nc5ccc(CS(C)(=O)=O)cc5)n4)cc3)cc2)CC1 | 5.17 | 7.71 | -0.06 | 3.61 | 1.16 | 3.3 | 2.61 | 13.8 | 1.43 | 5.8 | 1.6 | 1.2 | 4.5 | -0.39 | 0.75 | 0.01 | 2.15 | 3.18 | 2.34 | 2.19
8 | CS(=O)(=O)CCNCc1nc(-c2ccc3ncnc(Nc4ccc(OCc5cccc(C(F)(F)F)c5)cc4)c3c2)cs1 | 4.26 | 2.95 | -0.6 | 0.82 | 0.64 | 1.57 | 1.54 | 2.66 | 1.22 | 1.83 | 0.07 | 1.46 | 0.51 | -0.15 | -0.72 | 0.26 | 1.43 | 3.05 | 2.2 | 0.96
9 | Cc1cc(Cl)cc2c1NC(=O)C2=NNc1ccc(S(N)(=O)=O)cc1 | 0.98 | 2.69 | 0.17 | -0.38 | 3.06 | 2.08 | 2.85 | 3.47 | 0.25 | 2.34 | 0.95 | 1.21 | 1.37 | 0.07 | -0.61 | 0.78 | 2.56 | -0.95 | 2.95 | 0.4
10 | c1ccc(Nc2ncc(-c3ccccc3)o2)cc1 | 1.05 | 2.6 | -0.11 | 0.28 | 3.68 | 3.58 | 2.52 | 3.34 | 3.16 | 5 | 4.59 | 2.19 | 3.41 | 1.37 | 2.47 | -0.26 | -0.49 | 2.48 | 5.31 | 2.57
11 | N#Cc1c(NC(=O)c2ccccc2F)sc2c1CCCC2 | 1.07 | -1.26 | 0.23 | -0.14 | -2.83 | -2.33 | -1.11 | -0.35 | -0.91 | -0.98 | -1.52 | -0.5 | 0.91 | -0.76 | 1.15 | 0.38 | 1.07 | -2.89 | 1.15 | 0.73
12 | NS(=O)(=O)c1cccc(-c2cc3ccncc3cc2OCc2ccccc2)c1 | 0.79 | -0.95 | 1.07 | 0.42 | 6.93 | 5.54 | 2.88 | 6.76 | 1.84 | 1.18 | 0.97 | 1.81 | 3.34 | 1.18 | 1.96 | -0.33 | 0.71 | 2.45 | 2.7 | 3.28
13 | NS(=O)(=O)c1cccc(Nc2cc(-c3ccc(F)cc3)n[nH]2)c1 | -0.33 | 4.84 | -0.58 | 2.02 | 9.72 | 11.4 | 3.37 | 5.59 | 1.79 | 3.12 | 0.96 | 5.01 | 6.49 | 0.02 | 1.69 | 2.83 | 6 | 2.29 | 5.6 | 4.38
14 | CCCN1CCCC(c2ccc(Nc3nc(Nc4cc(F)ccc4C(N)=O)c4cc[nH]c4n3)c(OC)c2)C1 (stereo not given) | 1.76 | 17.9 | 1.55 | 13 | 4.88 | 5.31 | 1.64 | 7.01 | 1.93 | 4.24 | 2.08 | 2.2 | 2.23 | 2.24 | 15.9 | -0.31 | 3.2 | 1.86 | 1.44 | 5.05
15 | COC(=O)c1ccc2c(c1)C(=Cc1cc(Br)c(O)c(Br)c1)C(=O)N2 | 5.51 | 5.34 | -0.51 | -0.15 | 7.14 | 12.2 | 2.52 | 6.18 | 1.57 | 3.47 | -0.14 | 1.68 | 0.85 | 0.87 | 2.31 | -0.23 | -0.51 | 2.26 | 3.91 | 1.07
16 | COc1cc2ncnc(Nc3ccc4c(cnn4Cc4ccccc4)c3)c2cc1OC | 1.92 | 0.94 | -0.95 | -0.76 | 7.1 | 7.6 | 1.21 | 2.89 | 0.98 | 1.35 | 0.98 | 0.6 | -0.11 | 0.53 | 0.88 | 0.81 | -2.42 | 5.6 | 3.69 | 2.66
17 | CCOc1nccc2c1nc(-c1nonc1N)n2CC | 2.25 | 5.56 | 1.28 | 2.92 | 13.2 | 45.4 | 6.75 | 27.6 | 13.4 | 56.5 | 1.85 | 3.12 | 9.17 | -0.03 | 1.03 | 11.6 | 39.7 | 7.44 | 24.1 | 3.01
